Test results taken from ChEMBL document CHEMBL3433997, “St. Jude Leishmania screening dataset” (2016).
Where “and” joins values, the source holds several entries; their conditions need not be identical. Identical values can stand only once.

Molecular target: Glucose transporter (Leishmania mexicana) (UniProt O61059)
Assay: ST_JUDE_LEISH: Cytotoxicity at 2uM final concentration against transgenic Leishmania Mexicana promastigotes LmGT2 that are glucose transport deficient and complemented with the L. Mexicana glucose transporter 2. Activity is measured by DNA content using SYBR green in vitro
Type: functional

| Structure (SMILES) | inhibition |
| --- | --- |
| O=C1Nc2ccccc2/C1=N/NC(=S)N1CCOCC1 | 0.09% |
| CN1CCCC(CN2CCN(Cc3ccc(-c4cccc(-c5nc6cc(F)ccc6[nH]5)c4)cc3)CC2)C1 (stereo not given) | 2.3% |
| COC(=O)c1cccc(CNCc2ccc(-c3cccc(-c4nc5ccccc5[nH]4)c3)cc2)c1 | 0% |
| CS(=O)(=O)N1CC2(CCN(CCC(NC(=O)NCc3ccccc3Cl)c3ccc(Cl)c(Cl)c3)CC2)c2ccccc21 (stereo not given) | 1.78% |
| CC1CCCC(NC(=O)CCOc2ccccc2)C1 (stereo not given) | 6.88% |
| O=C(NC1CCCCC1)N(Cc1cccc(-c2ccc(CNC3CCCC3)cc2)c1)C1CCN(Cc2ccccc2)CC1 | 9.9% |
| CC(=O)Nc1ccc(CN(C)C2CCN(c3cc(NC(=O)c4cccc(C)c4)ccn3)CC2)cc1 | 2.5% |
| NCC(NC(=O)c1ccc(-c2c[nH]c3ncccc23)s1)c1ccccc1 (stereo not given) | 25.9% |
| Cc1cc(I)ccc1Nc1nc2nonc2nc1Nc1ccc(I)cc1C | 9.11% |
| Cn1c(=O)c2cc(C(=O)NCCCN3CCCCCC3)sc2c2ccccc21 | 5.05% |
| Cc1nc(-c2ccccc2)nc(N2CCN(C(=O)c3ccco3)CC2)c1Cc1ccccc1F | 7.76% |
| CCN(CC)CCOc1ccc(N(Cc2ccc(C(C)(C)C)cc2)C(=O)c2ccc(Cc3ccccc3)cc2)cc1OC | 13.1% |
| COc1ccc2nccc([C@@H](O)CN3CCC(NC(=O)c4ccc(Oc5ccccc5)cc4)CC3)c2c1 | 1.34% |
| COc1ccc2nccc(N3CCC(CCNCc4cc5c(cn4)OCCO5)CC3)c2n1 | 1.72% |
| CN1CCC(C(=O)N(Cc2ccc(-c3ccc(CNCCc4ccc(S(C)(=O)=O)cc4)cn3)cc2)Cc2ccc3c(c2)OCO3)CC1 | 3.77% |
| COc1ccc(C[C@H](N)C(=O)N[C@H]2[C@@H](O)[C@H](n3cnc4c(N(C)C)ncnc43)O[C@@H]2CO)cc1 | 3.16% and 2.8% |
| CCN(CCCN1CCCCC1)c1cc(C)nc(Nc2ccc(Oc3ccccc3)cc2)n1 | 5.44% |
| N#Cc1cnc(Nc2ccc(Oc3ccccc3)cc2)nc1Nc1cccc(S(N)(=O)=O)c1 | 5.25% |
| O=S(=O)(c1ccccc1C(F)(F)F)C1CC2CCC(C1)N2S(=O)(=O)c1ccc(Cl)c(C(F)(F)F)c1 (stereo not given) | 0.74% |
| O=C(c1cncc(-c2ccccc2)c1)N(Cc1cncn1Cc1ccccc1F)CC1CC1 | -0.58% |

| Structure (SMILES) | inhibition |
| --- | --- |
| CCn1c(-c2nonc2N)nc2c(-c3cccc(NC(=O)Nc4ccc(Cl)cc4)c3)ncc(OCCCN)c21 | 1.46% |
| Fc1ccc2[nH]ccc(=NN=CC=Cc3ccccc3)c2c1 | -2.56% |
| Cc1noc(C)c1-c1ccc2c(Nc3ccccc3C(C)(C)C)c(C(=O)NCc3cccc4ccccc34)cnc2c1 | 0.05% |
| Cc1ccc(C(=O)Nc2cccc([N+](=O)[O-])c2)cc1S(=O)(=O)N1CC(C)CC(C)C1 (stereo not given) | 0.08% |
| O=[N+]([O-])c1ccccc1/C=N/Nc1ccnc2cc(Cl)ccc12 | 3.41% |
| Clc1ccc(Nc2nc3ccc(Cl)cc3nc2Nc2ccc(Cl)cc2)cc1 | 7.3% |
| O=c1cc(NCCCNCc2ccccc2-c2ccccc2)[nH]c2ccccc12 | 1.59% |
| O=C(Nc1cccc(CN2CCCN(Cc3ccc(O)cc3)CC2)c1)c1cccc(Cl)c1 | 11.7% |
| Cc1nc(NC2=NCN(CCCN3CCOCC3)CN2)nc2c(C)cccc12 | 11% |
| O=C(Nc1ccc(-c2cccc(-c3nc4cc(C(F)(F)F)ccc4[nH]3)c2)cc1)Nc1ccc(F)c(F)c1F | -1.97% |
| O=C(NC1CCCCC1)N(Cc1ccc(-c2cccc(CNCc3ccc4c(c3)OCO4)c2)cc1)C1CCN(Cc2ccccc2)CC1 | 0.81% |
| COc1cccc(CNC[C@@H](O)[C@H](Cc2ccccc2)NC(=O)c2cc(C3CCCC3)cc(N3CCCCS3(=O)=O)c2)c1 | 0.92% |
| CN(CCCN(C)c1cc(NC(=O)c2ccc(F)cc2)ccn1)Cc1cccc(O)c1 | -0.03% |
| COc1ccc(Nc2nccc(N3CCC(NC(=O)Nc4cc(C)ccc4C)C3)n2)cc1 (stereo not given) | 9.76% |
| COc1cc2nccc(Nc3cccc(Oc4ccccc4)c3)c2cc1OC | 9.3% |
| CCc1nc2c(N)nc(N)nc2nc1-c1ccc(OC)cc1 | 1.23% |
| CC(=O)c1c(C)[nH]c(C(=O)Nc2ccc(-c3nc4ccc(C)cc4s3)cc2)c1C | 2.35% |
| CCOC(=O)c1ccc(OCCCCCCOc2ccc(Br)cc2)cc1 | -0.5% |
| O=C(NC(Nc1ccc([N+](=O)[O-])cc1)C(Cl)(Cl)Cl)c1ccc(Cl)cc1 (stereo not given) | -2.78% |
| Cc1[nH]c2ccc(-c3ccc(N(C)C)cc3)cc2c(=O)c1Cl | 2.73% |
